The list is not random: actives were taken first. Their share in the collection is about 8.1%.
KB-V1 cytotox: qHTS assay for MDR1-selective chemotherapeutics: Primary screen using the drug-selected MDR subline cells KB-V1; Potency, µM (series often up to 46.1 µM), hits mostly cytotoxic; actives 3.4% (n = 400,000); KB-V1 MDR cells viability, CellTiter-Glo, 72 h; also: % is scaled to controls: 0 for no effect and ±100 for the full control effect; nearly all actives have a fitted effect of over 60% in size
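qHTS viability screen in drug-selected KB-V1 MDR cells: 72 h compound treatment at 37 degrees C, ATP luminescence end point.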
ELG1 DNA repair: qHTS screen for small molecules that inhibit ELG1-dependent DNA repair in human embryonic kidney (HEK293T) cells expressing luciferase-tagged ELG1. AID 504467, 2011. Potency, µM (doses to about 46.1 µM), inactives show at the highest dose activity change, negative = inhibition, usual class: inhibitors. actives 2.3% (n = 330,000). HEK293T ELG1-luciferase reporter, luminescence, 16 h; DNA damage induced by 5-fluorouridine; also: % is scaled to controls: 0 for no effect and ±100 for the full control effect; nearly all actives have a fitted effect of over 55% in size
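Reporter activity after DNA damage by 5-fluorouridine is monitored. Compound-treated cells incubate 16 hr at 37 °C, then ONE-Glo is added for 30 min before luminescence reading.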
MCF10A rereplic: A quantitative high throughput screen for small molecules that induce DNA re-replication in MCF 10a normal breast cells | MCF 10A DNA re-replication, Hoechst nuclear intensity, 48 h | Potency, µM (titrated, usually from 46.1 µM), without a hit: top-dose activity, positive = re-replication, hits mostly activators | actives 2.9% (n = 350,000) | AID 624296, 2012; also: % of control where 0% means no effect; nearly all actives have a fitted effect of over 50% in size
SW480 rereplic: A quantitative high throughput screen for small molecules that induce DNA re-replication in SW480 colon adenocarcinoma cells; SW480 DNA re-replication, Hoechst DNA content imaging, 48 h; Potency, µM (titrated, usually from 46.1 µM), without a hit: top-dose re-replication activation, actives largely listed as activators; actives 1.8% (n = 340,000); AID 624297, 2012; also: % of control where 0% means no effect; nearly all actives have a fitted effect of over 55% in size
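DNA re-replication was detected as more nuclei of elevated Hoechst intensity after 48 hr exposure to compound (23 nL pinned per well of 250 cells).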
KB-3-1 tox: qHTS assay for MDR1-selective chemotherapeutics: Primary screen using the parental adenocarcinoma cell KB-3-1; KB-3-1 viability, CellTiter-Glo ATP luminescence, 72 h; Potency, µM (highest dose often 46.1 µM), usual class: cytotoxic; actives 1.4% (n = 400,000); also: % is scaled to controls: 0 for no effect and ±100 for the full control effect; nearly all actives have a fitted effect of over 60% in size
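Cells are dispensed, compounds pinned in, plates held at 37 °C for 72 h, then CellTiter-Glo is added and luminescence read after 10 minutes. Cell line: parental KB-3-1 in phenol-red-free DMEM, 10% FBS.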
* marks the source's active call; other numbers are inactive results. Calls follow the shape of the dose curve; as a rule, active = well fitted curve in the direction sought with a large enough effect; inconclusive = small, poorly fitted or top-dose-only effect, or another doubt; inactive = no such curve, though single readings can be large; an effect the other way counts as inactive or inconclusive. Potency is read from the fitted curve at half-maximal effect.

For COc1ccc(NC(=O)C2(C)Cc3c(-c4ccc5c(c4)OCO5)ccnc3O2)cc1OC (configuration not stated) the results were KB-V1 cytotox inactive and KB-3-1 tox inactive.
For CN(c1ccc(C(=O)Nc2ccc(F)cc2F)cc1)S(=O)(=O)c1ccccc1 the results were ELG1 DNA repair 15µM*, MCF10A rereplic inconclusive and SW480 rereplic inconclusive.
For Cc1cccc(N2C(=O)CS(=O)(=O)C23C(=O)N(Cc2c(F)cccc2Cl)c2ccccc23)c1 (configuration not stated) the results were KB-V1 cytotox 5.8µM* and KB-3-1 tox inactive.
CCCCC(=O)NC(c1ccc(N(C)C)cc1)c1ccc2cccnc2c1O (configuration not stated) was read as KB-V1 cytotox inconclusive, ELG1 DNA repair -1%, MCF10A rereplic inconclusive, SW480 rereplic inconclusive and KB-3-1 tox inconclusive.
For CCOc1ccccc1C1CC(=O)NC2=C1C(=O)CCC2 (configuration not stated) the results were KB-V1 cytotox inconclusive, ELG1 DNA repair -15%, MCF10A rereplic inconclusive, SW480 rereplic 18µM* and KB-3-1 tox inconclusive.
Screening c1cnc2c(c1)ncc1cscc12 returned KB-V1 cytotox inactive, ELG1 DNA repair inconclusive, MCF10A rereplic 8%, SW480 rereplic -2% and KB-3-1 tox inactive.
For COc1ccccc1Cn1nnc2c(=O)[nH]c(C3CCN(C(=O)c4ccc(F)cc4)CC3)nc21 the results were KB-V1 cytotox inactive, ELG1 DNA repair inconclusive, MCF10A rereplic -2%, SW480 rereplic -3% and KB-3-1 tox inactive.
Screening CC(C)OC(=O)Nc1ccc2nc(-c3cscn3)[nH]c2c1 returned MCF10A rereplic 9.4µM* and SW480 rereplic 5.3µM*.
Screening Cc1cc(/C=C2\C(=N)N3N=C(CC(=O)N4CCOCC4)SC3=NC2=O)c(C)n1Cc1ccccc1 returned KB-V1 cytotox inactive, ELG1 DNA repair 7%, MCF10A rereplic 18µM*, SW480 rereplic -7% and KB-3-1 tox inactive.
Screening COC(=O)Oc1ccc(/C=N/NC(=O)CN(c2ccccc2Br)S(C)(=O)=O)cc1OC returned KB-V1 cytotox inactive, ELG1 DNA repair 4%, MCF10A rereplic 0%, SW480 rereplic -8% and KB-3-1 tox inconclusive.
Screening O=C(NCCCN1CCN(c2cccc(Cl)c2)CC1)c1nc(-c2ccncc2)no1 returned KB-V1 cytotox 4.1µM*, ELG1 DNA repair inconclusive, MCF10A rereplic 21%, SW480 rereplic -1% and KB-3-1 tox inactive.
`Cc1ccc(NC(=O)c2cc(N3C(=O)C=CC3=O)ccc2N2CCOCC2)cc1Cl` gave KB-V1 cytotox inactive, ELG1 DNA repair 12%, MCF10A rereplic 16µM*, SW480 rereplic inconclusive and KB-3-1 tox inactive.
Screening COc1ccccc1NC(=S)N1CCCCCC1 returned KB-V1 cytotox inactive, ELG1 DNA repair 11%, MCF10A rereplic 0%, SW480 rereplic -5% and KB-3-1 tox inactive.
Screening Cc1ccccc1NC(=O)CSc1nc2cc3c(cc2cc1C)CCC3 returned KB-V1 cytotox inactive, ELG1 DNA repair 7%, MCF10A rereplic inconclusive, SW480 rereplic 6.5µM* and KB-3-1 tox inconclusive.
Screening c1ccc(CNc2ncnc3sc4c(c23)CCC4)nc1 returned KB-V1 cytotox inconclusive, ELG1 DNA repair inconclusive, MCF10A rereplic 10%, SW480 rereplic 2% and KB-3-1 tox inactive.
For COCCn1c(SCC(=O)Nc2cccc(S(N)(=O)=O)c2)nc2cc(Cl)ccc2c1=O the results were KB-V1 cytotox inactive, ELG1 DNA repair inconclusive, MCF10A rereplic inconclusive, SW480 rereplic inconclusive and KB-3-1 tox inactive.
For COc1ccc([N+](=O)[O-])cc1NCc1ccccc1C the results were KB-V1 cytotox inactive, ELG1 DNA repair inconclusive, MCF10A rereplic 5.8µM*, SW480 rereplic inconclusive and KB-3-1 tox inactive.
`CC(C)[C@H](NC(=O)c1ccccc1)C(=O)OCC(=O)N1CCc2ccccc2C1` gave KB-V1 cytotox 9.2µM*, ELG1 DNA repair 1%, MCF10A rereplic 3%, SW480 rereplic -11% and KB-3-1 tox inactive.
CCN(CC(=O)Nc1ccc(OC)cc1)C(=O)Cc1coc2cc(C)c(C)cc12 was read as KB-V1 cytotox 16µM*, ELG1 DNA repair inconclusive, MCF10A rereplic -1%, SW480 rereplic -1% and KB-3-1 tox inactive.
For O=C1c2ccccc2C(=O)N1OS(=O)(=O)c1ccc(F)cc1 the results were KB-V1 cytotox inactive, ELG1 DNA repair -1%, MCF10A rereplic 4%, SW480 rereplic 3% and KB-3-1 tox inactive.
`O=C(Nc1nc(-c2ccccc2)cs1)c1ccccc1NS(=O)(=O)c1ccc(F)cc1` gave KB-V1 cytotox 16µM*, ELG1 DNA repair inconclusive, MCF10A rereplic 16µM*, SW480 rereplic -1% and KB-3-1 tox 6.5µM*.
For COc1ccc(/C=C2\C(=O)NCC(=O)N2Cc2ccccc2)cc1 the results were KB-V1 cytotox inconclusive, ELG1 DNA repair -13%, MCF10A rereplic inconclusive, SW480 rereplic 16µM* and KB-3-1 tox inconclusive.
`CCOC(=O)c1ccc(S(=O)(=O)Nc2ccc3cn[nH]c3c2)cc1` gave KB-V1 cytotox 18µM*, ELG1 DNA repair -11%, MCF10A rereplic 5%, SW480 rereplic 1% and KB-3-1 tox inconclusive.
For CCC(C)(C)n1nnnc1CN(Cc1ccc(Cl)cc1)Cc1ccco1 the results were KB-V1 cytotox 23µM*, ELG1 DNA repair inconclusive, MCF10A rereplic inconclusive, SW480 rereplic 1% and KB-3-1 tox 21µM*.
For Cc1cccc(NC(=O)Cn2c(=O)n(CCc3ccccc3)c(=O)c3ccccc32)c1 the results were KB-V1 cytotox inactive and KB-3-1 tox inactive.
Screening O=C(CCCCCN1C(=O)c2cccc3cccc(c23)C1=O)NC1CCS(=O)(=O)C1 (configuration not stated) returned KB-V1 cytotox inactive, ELG1 DNA repair 10%, MCF10A rereplic -2%, SW480 rereplic 18µM* and KB-3-1 tox inactive.
COc1cc(NC(=O)Cc2nn(C)c(=O)c3ccccc23)cc(OC)c1OC was read as KB-V1 cytotox 15µM*, ELG1 DNA repair inconclusive, MCF10A rereplic 6%, SW480 rereplic -8% and KB-3-1 tox inactive.
Screening CCN1CCN(c2nc3c(C)cccn3c(=O)c2/C=C(\C#N)C(=O)NCCCOC)CC1 returned KB-V1 cytotox inactive, ELG1 DNA repair 1%, MCF10A rereplic 18µM*, SW480 rereplic 21µM* and KB-3-1 tox inactive.
Screening CC1=NN(C(=O)c2cccc(Cn3nc(C)c([N+](=O)[O-])c3C)c2)C(O)(C(F)(F)F)C1 (configuration not stated) returned KB-V1 cytotox inconclusive, ELG1 DNA repair -1%, MCF10A rereplic 5.8µM*, SW480 rereplic inconclusive and KB-3-1 tox inactive.
`Cc1ccccc1Oc1nc2ccccn2c(=O)c1/C=C(\C#N)C(=O)Nc1c(C)n(C)n(-c2ccccc2)c1=O` gave KB-V1 cytotox inactive, ELG1 DNA repair 0%, MCF10A rereplic 14%, SW480 rereplic -9% and KB-3-1 tox inactive.

Screening data from PubChem.
